GLP-1R agonist: qHTS of GLP-1 Receptor Agonists. Potency, µM (doses to about 45.6 µM), most hits filed as activators. HEK293 GLP-1R CRE-luciferase, luminescence, 4-6 h; cells express a hypersensitive GLP-1R form. 380,000 compounds, 0.007% hits. Glucagon-like peptide 1 receptor (Homo sapiens), P43220. AID 624172, 2012
Target sequence (P43220 whole entry, looked up): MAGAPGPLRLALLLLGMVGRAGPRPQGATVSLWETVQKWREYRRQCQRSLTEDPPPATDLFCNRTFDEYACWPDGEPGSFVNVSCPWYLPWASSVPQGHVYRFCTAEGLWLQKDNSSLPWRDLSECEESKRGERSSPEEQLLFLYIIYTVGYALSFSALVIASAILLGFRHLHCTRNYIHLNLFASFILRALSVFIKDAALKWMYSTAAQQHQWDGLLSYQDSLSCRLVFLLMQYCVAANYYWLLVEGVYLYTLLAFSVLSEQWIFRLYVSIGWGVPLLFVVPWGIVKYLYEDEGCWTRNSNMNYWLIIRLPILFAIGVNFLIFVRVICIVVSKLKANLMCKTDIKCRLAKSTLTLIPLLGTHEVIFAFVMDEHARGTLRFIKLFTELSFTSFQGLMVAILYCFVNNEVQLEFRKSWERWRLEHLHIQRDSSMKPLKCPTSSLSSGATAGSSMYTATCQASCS
GLP-1R inv ag: qHTS of GLP-1 Receptor Inverse Agonists (Inhibition Mode); Glucagon-like peptide 1 receptor (Homo sapiens), P43220; HEK293 GLP-1R CRE-luciferase, luminescence, 24 h; GLP-1R form is constitutively active; Potency, µM (series often up to 38.3 µM), hits mostly inhibitors; 410,000 compounds, 1.6% hits; AID 624417, 2012; also: nearly all actives have a fitted effect of over 55% in size
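qHTS in 1536-well format: reporter HEK293 cells expressing constitutive GLP-1R activity in DMEM + 10% Nu serum, 24 hr with compounds at 37 deg C, luminescence read after 12 min with detection reagent.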
ClpP mod: qHTS Assay for Activators of ClpP. ATP-dependent Clp protease proteolytic subunit (Bacillus subtilis (strain 168)), P80244. purified B. subtilis ClpP, FRET peptide cleavage, 20 min. Potency, µM (top dose mostly 57.5 µM). 340,000 compounds, 1.9% hits. AID 651965, 2013; active = well fitted falling curve with a large enough effect; inconclusive = small, poorly fitted or top-dose-only effect; inactive = no such curve, though single readings can be large or run the other way; also: the source files actives as falling curves though it sought activators and does not explain the sign; nearly all actives have a fitted effect of over 65% in size
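FRET quenching reversal measured ClpP activation: 10 microg/mL B. subtilis ClpP at pH 8 with the FRET-FV decapeptide, read at 430 nm after 320 nm excitation. The 20-min minus 0-min signal was scaled between DMSO/no-enzyme wells and ADEP (5.8 microM final).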
GLP1R cytotox: qHTS of GLP-1 Receptor Inverse Agonists: Cytotox Screen | Potency, µM (titrated, usually from 38.3 µM), hits mostly inhibitors | HEK293 cAMP-luciferase reporter cells, luminescence, 24 h | 410,000 compounds, 0.13% hits | AID 624418, 2012;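 also: loss of luciferase light is scored as toxicity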
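To flag toxic compounds, the library was rerun on cells for 24 hr at 37 deg C and 5% CO2. Viability-linked luminescence was captured 12 min after adding luciferase detection reagent.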
Each line names hits and unclear results; the compound was inactive in the other large screens. Only some compounds are listed: those with a hit (about 3.2% of all), similar ones and a draw of the others. Unless noted, calls follow the shape of the dose curve; as a rule, active = well fitted curve in the direction sought with a large enough effect; inconclusive = small, poorly fitted or top-dose-only effect, or another doubt; inactive = no such curve, though single readings can be large; an effect the other way counts as inactive or inconclusive.

COc1ccc(-c2nc(Cn3c(SCc4ccc(C)cc4)nc4cccnc43)c(C)o2)cc1OC	GLP-1R inv ag 10µM (no result: GLP-1R agonist)
CCOC(=O)C1CCCN(c2nc3c(S(=O)(=O)c4ccc(Br)cc4)nnn3c3ccsc23)C1 (centres undefined)	ClpP mod 11.2µM (no result: GLP-1R agonist)
COc1cccc(CSc2nc3ccncc3n2CC(=O)Nc2ccc(OC)c(OC)c2OC)c1	none (no result: GLP-1R agonist)
N#CC1(NC(=O)CSc2n[nH]c(-c3ccccc3)n2)CCCCC1	ClpP mod 14µM
CCCc1n[nH]c(=S)n1Cc1ccco1	none
Cc1ccc(-n2ncc3c(NCCc4ccccc4)ncnc32)cc1Cl	ClpP mod 32µM (no result: GLP-1R agonist)
COc1ccc(S(=O)(=O)Cc2ccc(C(=O)N3CCN(c4cccc(C)c4C)CC3)o2)cc1	GLP-1R inv ag inconclusive
CCN(CC)S(=O)(=O)c1ccc2c(c1)N(CC(=O)N1CCN(c3cc(Cl)ccc3C)CC1)C(=O)CO2	none (no result: GLP-1R agonist)
CC1=C(c2ccc(Cl)cc2)S(=O)(=O)N=C1N1CCN(c2cccc(C(F)(F)F)c2)CC1	none (no result: GLP-1R agonist)
CNC(=O)c1cnc2sc(N3CCCCCC3)nn2c1=O	none (no result: GLP-1R agonist)
O=C(NNc1ccccc1)C(=O)NNS(=O)(=O)c1ccc([N+](=O)[O-])cc1	GLP-1R inv ag 3.16µM, GLP1R cytotox inconclusive (no result: ClpP mod)
O=C(Nc1ccc(F)cc1F)c1cccc2c1C(=O)N(C1CCCCC1)C2	none
CCOc1ccc2[nH]c(=O)c(CN(CCO)Cc3nnnn3CCc3ccccc3)cc2c1	ClpP mod 31.6µM
Cc1cc(=O)n2c3ccccc3n(CC(O)CN3CCCCC3)c2c1C#N (centres undefined)	ClpP mod 28.2µM, GLP1R cytotox inconclusive
NC(=S)N/N=C/c1ccccc1OC(=O)/C=C/c1ccccc1	GLP-1R inv ag 2.5µM
CCc1ccc2[nH]c(=O)c(CN(CCN(C)C)C(=O)Nc3ccccc3)cc2c1	GLP-1R inv ag 8.9µM
FC(F)(F)c1cccc(Cc2noc(CN3CCC(c4ccncc4)CC3)n2)c1	GLP-1R inv ag 2.5µM (no result: ClpP mod)
N#Cc1ccc2ccn(CC(=O)NC3CCCCCC3)c2c1	ClpP mod inconclusive
CCOC(=O)c1cc(C#N)c(N2CCN(C)CC2)nc1-c1ccccc1	GLP-1R inv ag inconclusive (no result: ClpP mod)
N#CC1(NC(=O)COC(=O)C23CC4CC(CC(O)(C4)C2)C3)CCCCC1	none
CC(=O)N(C(C)=O)c1c(C#N)c(C)n(-c2ccccc2)c1C(=O)c1ccccc1	GLP-1R inv ag 5.6µM
CCN(CC)CCCNc1cc2n(c(=O)n1)CCc1cc(OC)c(OC)cc1-2	ClpP mod 25µM
Clc1c(CSc2nc3ccccc3o2)nc2ccccn12	GLP-1R inv ag inconclusive
CCN1CCN(CCCNC(=O)c2ccc3c(c2)NC(=O)/C(=C\c2cccc(C)c2)S3)CC1	GLP-1R inv ag 7.08µM, GLP1R cytotox inconclusive
CCOC(=O)c1cc(-c2ccc(F)cc2)n(CC(=O)NC2CCCCC2)c1C	none (no result: GLP-1R agonist)
CC1CCN(c2nc(-c3ccc(C(C)(C)C)cc3)nc3ccccc23)CC1	GLP-1R inv ag inconclusive, ClpP mod inconclusive (no result: GLP-1R agonist)
Cc1cccc(Nc2nnc(SCC(=O)NC3CCCc4ccccc43)s2)c1C (centres undefined)	GLP-1R inv ag 8.9µM
CCC1(C)Cc2c(c(=O)n(-c3ccccc3)c3ncnc(N)c23)CO1 (centres undefined)	ClpP mod 16µM
NC(=S)N/N=C\c1ccccc1OCc1ccccc1	GLP-1R inv ag 5.6µM, GLP1R cytotox inconclusive
Cc1cc(C)n(-c2nc(C)c(C)c(=O)n2CC(=O)Nc2ccc([N+](=O)[O-])cc2)n1	none (no result: GLP-1R agonist)
COc1ccc(NC(=O)CN(C)C(=O)C(C)Sc2ccccc2)cc1 (centres undefined)	none
Cc1ccc(CN2COc3ccc4c(C)cc(=O)oc4c3C2)cc1	none
CCCCCc1nc2c(C#N)c(-c3ccc(Cl)cc3)ccn2n1	GLP-1R inv ag inconclusive, ClpP mod 28µM
Cc1ccc(SCC(=O)Nc2ccc3oc(-c4ccc(F)cc4)nc3c2)cc1	ClpP mod 3.55µM (no result: GLP-1R agonist)
CC(=O)N=c1sc2ccccc2n1C	none
C=CCOc1ccc(C2N3CC4(CC)CN2CC(CC)(C3)C4=O)cc1 (centres undefined)	GLP-1R inv ag 11.2µM
